# Several values for one entry are separate records, joined by “and”; a condition that tells them apart may be missing. Equal entries are not always repeated. Records with an inconclusive call do not appear. Activity calls are given as the source filed them. How the source made its calls, unless noted: active means hit-call score of the fitted dose curve at least 0.9, where 1 is the maximum; inconclusive means response in the unintended direction; inactive means score below 0.9.
# Legend:
# [1] = biological target: Estrogen receptor (Homo sapiens) (UniProt P03372); assay: CCTE_Deisenroth_AIME_384WELL_LUC_Active: CCTE's 384-well Estrogen Receptor Transactivation Assay with AIME metabolic competence (ERTA luciferase; metabolism positive), Deisenroth Lab (AID 2284030)
# Chain of Estrogen receptor (Homo sapiens) (P03372 whole entry, looked up): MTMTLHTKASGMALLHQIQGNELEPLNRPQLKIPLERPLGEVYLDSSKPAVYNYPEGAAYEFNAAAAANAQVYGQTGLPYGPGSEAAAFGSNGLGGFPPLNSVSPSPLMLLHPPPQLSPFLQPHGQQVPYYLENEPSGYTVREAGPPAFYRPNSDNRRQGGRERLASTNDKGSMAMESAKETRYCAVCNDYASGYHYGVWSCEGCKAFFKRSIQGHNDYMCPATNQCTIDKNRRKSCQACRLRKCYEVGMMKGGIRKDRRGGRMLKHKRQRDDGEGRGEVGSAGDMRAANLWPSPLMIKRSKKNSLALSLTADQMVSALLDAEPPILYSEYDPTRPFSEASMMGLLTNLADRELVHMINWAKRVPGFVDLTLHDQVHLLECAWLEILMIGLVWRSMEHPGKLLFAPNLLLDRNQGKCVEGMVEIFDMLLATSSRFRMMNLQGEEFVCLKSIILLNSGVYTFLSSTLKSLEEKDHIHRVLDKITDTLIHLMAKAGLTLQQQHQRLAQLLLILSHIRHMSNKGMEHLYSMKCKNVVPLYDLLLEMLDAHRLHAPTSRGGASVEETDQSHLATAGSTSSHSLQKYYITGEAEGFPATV
# Procedure, shortened: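 Test chemicals (10-point series, 0.002 - 200 uM) were preincubated 2 hours with alginate-immobilized phenobarbital/beta-naphthoflavone-induced male Sprague Dawley rat liver S9; conditioned medium then went onto VM7Luc4E2 breast cells for 24 hour. Luciferase gain-of-signal fitted relative to 17beta-estradiol.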
# [2] = CCTE_Deisenroth_AIME_384WELL_CTox_Active: Cytotoxicity Assessment (CTOX) in CCTE's 384-well Estrogen Receptor Transactivation Assay with AIME metabolic competence (metabolism positive), Deisenroth Lab (AID 2284037);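 further: chemicals first conditioned 2 h by alginate-bound induced rat liver S9 before cells; activity means signal loss indicating cell death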
# Procedure, shortened: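 VM7Luc4E2 breast cells received medium pre-incubated 2 h with chemical over alginate microspheres holding induced male Sprague Dawley rat liver S9; viability read 24 h later by protease-substrate fluorescence. Loss of signal, bidirectional fit, 0.002–200 uM.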
# [3] = biological target: Estrogen receptor (Homo sapiens) (UniProt P03372); assay: CCTE_Deisenroth_AIME_384WELL_LUC_Inactive: CCTE's 384-well Estrogen Receptor Transactivation Assay without AIME metabolic competence (ERTA luciferase; metabolism negative), Deisenroth Lab (AID 2284038);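 further: hits raise estrogen receptor luciferase signal so potencies reflect agonists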
# Procedure, shortened: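 Chemicals (10-point series, 0.002 - 200 uM) were incubated 2 hours with alginate-water microsphere lids lacking S9, then the conditioned medium was transferred to VM7Luc4E2 breast cells for 24 hour. Luciferase induction was read by bioluminescence, fitted upward relative to 17beta-estradiol.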
# [4] = CCTE_Deisenroth_AIME_384WELL_CTox_Inactive: Cytotoxicity Assessment (CTOX) in CCTE's 384-well Estrogen Receptor Transactivation Assay without AIME metabolic competence (metabolism negative), Deisenroth Lab (AID 2284039);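 further: cell viability via live-cell protease substrate cleaved to fluorescent probe; cells exposed 24 h to medium preincubated 2 h with alginate-water beads without S9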
# Procedure, shortened: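 VM7Luc4E2 human breast cells received conditioned medium from a 2 h incubation of chemical with alginate-water microspheres (no S9), then were exposed 24 h. Viability was read as protease-substrate cleavage to a fluorescent probe; loss of signal was fitted bidirectionally over 0.002–200 uM.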
# [5] = CCTE_Shafer_MEA_dev_firing_rate_mean: CCTE's Neural Network Formation Assay for Mean Firing Rate, Shafer Lab (AID 2284031; active means hit-call score of the fitted dose curve at least 0.9, where 1 is the maximum; inactive means score below 0.9;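 further: curve fitted for loss of firing so AC50 reflects decreased mean firing rate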)
# Procedure, shortened: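 Primary rat cortical neurons on 48-well, 16-electrode MEAs (PEI-coated, laminin at plating), exposed from day 0 with compound renewed at DIV 5 and 9. Spikes recorded DIV 5, 7, 9, 12; well-mean firing rate collapsed to trapezoidal AUC, loss-of-signal vs DMSO.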
# [6] = CCTE_Shafer_MEA_dev_per_burst_spike_percent: CCTE's Neural Network Formation Assay for Percent of Spikes in a Burst, Shafer Lab (AID 2284032; active means hit-call score of the fitted dose curve at least 0.9, where 1 is the maximum; inactive means score below 0.9;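 further: fitted as a decrease in burst spike percentage below DMSO baseline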)
# Procedure, shortened: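 Rat primary cortical neurons on 16-electrode MEA wells, dosed from plating day 0 for 12 days with renewal on DIV 5 and 9; spikes-in-bursts percentage averaged over bursting electrodes, collapsed as AUC across days 5, 7, 9, 12; loss direction versus DMSO.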
compound,measurement,setting,value
C[Si](C)(C)N[Si](C)(C)C,outcome,[1],inactive
same,outcome,[2],inactive
same,outcome,[3],inactive
same,outcome,[4],inactive
O=S(=O)(O)c1ccc(N=Nc2c(O)ccc3ccccc23)cc1,AC50,[2],71.3 µM (active)
same,outcome,[3],inactive
same,AC50,[4],72.8 µM (active)
CO[Si](C)(C)OC,outcome,[1],inactive
same,outcome,[3],inactive
CCC(C)(O)CCCC(C)C (configuration not stated),outcome,[1],inactive
same,outcome,[3],inactive
CCCCCCCCCC(C)=O,outcome,[1],inactive
same,outcome,[2],inactive
same,outcome,[3],inactive
same,outcome,[4],inactive
CCCCCCCCCCCCCCCCCCOS(=O)(=O)O,outcome,[1],inactive
same,outcome,[2],inactive
same,outcome,[3],inactive
same,outcome,[4],inactive
O=C(O)c1cc(O)c2ccccc2c1O,AC50,[2],34.5 µM (active)
same,AC50,[4],56.4 µM (active)
CCCCCC[C@@H](O)C/C=C\CCCCCCCC(=O)OCC(O)CO (some centres not stated),outcome,[1],inactive
same,outcome,[2],inactive
same,outcome,[3],inactive
same,outcome,[4],inactive
CC(C)(C)N,outcome,[1],inactive
same,outcome,[3],inactive
same,outcome,[4],inactive
CC(C)c1cc(C(C)C)cc(C(C)C)c1,outcome,[1],inactive
same,outcome,[2],inactive
same,outcome,[3],inactive
same,outcome,[4],inactive
CCCCCCCCCCCCc1ccc(O)cc1,AC50,[1],0.804 µM (active)
same,AC50,[2],72.1 µM (active)
same,AC50,[3],1.01 µM (active)
same,AC50,[4],86.1 µM (active)
CC(C)=CCCC(C)=CC#N,outcome,[1],inactive
same,outcome,[3],inactive
CCCCNS(=O)(=O)c1ccc(C)cc1,outcome,[1],inactive
same,outcome,[3],inactive
O=C(Nc1ccccc1)c1cc(Cl)ccc1O,outcome,[1],inactive
same,AC50,[2],33.4 µM (active)
same,outcome,[3],inactive
same,AC50,[4],0.484 µM (active)
CCC1COC(=O)O1 (configuration not stated),outcome,[1],inactive
same,outcome,[2],inactive
same,outcome,[3],inactive
same,outcome,[4],inactive
C=CCOC(=O)c1ccc(C(=O)OCC=C)c(C(=O)OCC=C)c1,outcome,[1],inactive
same,outcome,[2],inactive
same,outcome,[3],inactive
C[N+](C)(C)CCCNS(=O)(=O)C(F)(F)C(F)(F)C(F)(F)C(F)(F)C(F)(F)C(F)(F)C(F)(F)C(F)(F)F,AC50,[5],4.93 µM (active) and 2.98 µM (active)
same,AC50,[6],2.98 µM (active) and 4.47 µM (active)
Nc1ccc(C(=O)O)cc1,outcome,[1],inactive
same,outcome,[2],inactive
same,outcome,[3],inactive
same,outcome,[4],inactive
O=C(O)CC(C(=O)O)S(=O)(=O)O (configuration not stated),outcome,[1],inactive
same,outcome,[3],inactive
same,outcome,[4],inactive
CCCCNC(=S)NCCCC,outcome,[1],inactive
same,outcome,[3],inactive
O=C(O)c1ccc2c(c1)C(=O)OC2=O,outcome,[1],inactive
same,outcome,[3],inactive
O=C(O)C1CCC(C(=O)O)CC1 (configuration not stated),outcome,[1],inactive
same,outcome,[2],inactive
same,outcome,[3],inactive
CCCCCCCCC(CO)CCCCCC (configuration not stated),outcome,[1],inactive
same,outcome,[3],inactive
CCCC(CC)c1ccccc1 (configuration not stated),outcome,[1],inactive
same,outcome,[2],inactive
same,outcome,[3],inactive
same,outcome,[4],inactive
C/C=C/C=C/CCCCCCCO,outcome,[1],inactive
same,outcome,[2],inactive
same,outcome,[3],inactive
same,AC50,[4],151 µM (active)
CC1(C)[C@@H]2CC[C@@]1(C)C(=O)C2,outcome,[1],inactive
same,outcome,[3],inactive
CCCCCCOc1ccc(N)cc1,outcome,[1],inactive
same,outcome,[2],inactive
same,AC50,[3],53.9 µM (active)
